The nature of assay [1]: Stat Signaling Pathway (AID 446).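 Note: ME-180 cervical cancer cells given 40 pM IL-6 alongside compound; SIE-controlled beta-lactamase reporter measured as 460/530 nm FRET emission ratio; % is set by controls: 0 for no effect and ±100 for the full control effect.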 Conditions: ME-180 (cervical carcinoma) SIE beta-lactamase reporter, IL-6 stimulated, 5 h; series mostly up to 17.2 µM. The method, boiled down:
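Compound effects on IL-6-induced STAT reporter activity were measured in ME-180 cells. After overnight culture, cells were co-treated with 40 pM IL-6 for 5 hrs before beta-lactamase substrate loading at room temperature.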

Assay [2] deals with Mitogen-activated protein kinase 10 (Mus musculus) (UniProt Q61831). Nature of the assay: JNK3 AlphaScreen Assay (AID 530).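 Note: kinase came from lysate of stimulated human HepG2 cells.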 Note: potency is the fitted concentration of half-maximal effect. Conditions: JNK3 lysate, c-Jun phosphorylation; series mostly up to 57.1 µM. The method, boiled down:
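HepG2 lysate (IL-1b/TNFa pre-activated) + biotin-GST-cJun 1-79 + anti-pSer73 cJun; cpd titration, 15 min RT; ATP 10 uM start; Tris pH 7.6, MgCl2, DTT, vanadate; beads in EDTA buffer; AlphaScreen.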
On the technique in general: In Alpha technology, singlet oxygen from a donor bead excites a nearby acceptor bead.

The nature of assay [3]: Cell Viability - N2a (AID 540; active = well fitted curve in the direction sought with a large enough effect; an effect the other way counts as inactive or inconclusive;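 note: plate controls were DMSO alone for no effect and tamoxifen control for full effect; nearly all actives have a fitted effect of over 45% in size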). The note with it: N2a mouse neuroblastoma cell viability; series mostly up to 92.2 µM. The method, boiled down: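 N2a mouse neuroblastoma, 1500 cells/well, 5 hr settle; compound 40 hr, 37 °C; CellTiter-Glo 20 min RT; luminescence; Hill-fit AC50.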
Assay [4] is described as follows: Cell Viability - HUV-EC-C (AID 542; active = well fitted curve in the direction sought with a large enough effect; an effect the other way counts as inactive or inconclusive;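 note: cells exposed to compound for 40 hours; % is set by controls: 0 for no effect and ±100 for the full control effect; nearly all actives have a fitted effect of over 35% in size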). Conditions: HUV-EC-C endothelial cell viability, qHTS; series mostly up to 92.2 µM. The method, boiled down: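 Luminescent ATP read-out (CellTiter-Glo, 20 min room temperature) after 40 hr compound treatment of HUV-EC-C cells at 37 °C. Concentration-response data fitted with the standard Hill equation to give AC50; tamoxifen and doxorubicin served as positive controls.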

A short description of assay [5]: Cell Viability - H-4-II-E (AID 543; active = well fitted curve in the direction sought with a large enough effect; an effect the other way counts as inactive or inconclusive;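 note: cells exposed to compound for 40 hours; % is set by controls: 0 for no effect and ±100 for the full control effect; nearly all actives have a fitted effect of over 35% in size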). The note with it: H-4-II-E rat hepatoma viability; series mostly up to 92.2 µM. The method in brief: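 qHTS, rat hepatoma H-4-II-E, 1500 cells/well; 40 hr compound exposure, 37 °C; CellTiter-Glo ATP luminescence after 20 min RT; AC50 by standard Hill fit.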
Assay [6] can be described thus: Cell Viability - Renal Proximal Tubule (AID 545; active = well fitted curve in the direction sought with a large enough effect; an effect the other way counts as inactive or inconclusive;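 note: cells exposed to compound for 40 hours; 0% = DMSO only and -100% = 100 µM tamoxifen; nearly all actives have a fitted effect of over 40% in size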). The note with it: renal proximal tubule cells viability, primary cells of rat origin; activity change, negative = cytotoxicity: at 91.7 µM (top of the series). The method in brief: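 Rat kidney proximal tubule cells, freshly isolated; 1000 cells/well, 5 hr settle, compound 40 hr 37 °C. CellTiter-Glo 20 min RT, luminescence read. AC50 by standard Hill fit.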

Assay [7] in a line: Cell Viability - Mesenchymal (AID 546; active = well fitted curve in the direction sought with a large enough effect; an effect the other way counts as inactive or inconclusive;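 note: cells exposed to compound for 40 hours before reading; 0% = DMSO only and -100% = 100 µM tamoxifen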). The note with it: mesenchymal cells viability, qHTS; activity change, negative = cytotoxicity: at 91.7 µM (top of the series). The method, boiled down:
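Human renal mesenchymal cells (glomerulus-derived), 1000 cells/well, 5 hr 37 °C pre-incubation; compound 40 hr, 37 °C; CellTiter-Glo, 20 min RT; luminescence; AC50 via Hill equation.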

The target of assay [8] is 3',5'-cyclic-AMP phosphodiesterase 4B (Homo sapiens) (UniProt Q07343). Nature of the assay: qHTS Assay for Inhibitors of PDE-IV (AID 607; active = well fitted activation curve with a large enough effect in the main read-out, with a control signal flat, not every such curve was filed as active; note: % of control where 0% means no effect). The note with it: HEK293 ACTOne CNG channel cells, membrane potential fluorescence; series mostly up to 22.9 µM. The method in brief: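 ACTOne HEK293 cells carry a modified cAMP-gated CNG channel and express endogenous PDE4; plated 1000 cells/well, compounds up to 22.9 uM final. Membrane-potential dye fluorescence (ex 535/em 590) was read; parental cells received 10 uM forskolin + 100 uM RO 20-1724.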
(In general: qHTS replaces the single test concentration by a dilution series.)

Assay [9] deals with Glucocorticoid receptor (Homo sapiens) (UniProt P04150). Nature of the assay: GR-EFC Redistribution (AID 451; calls by dose curve; note: potency is the fitted concentration of half-maximal effect). Conditions: CHO-K1 GR-EFC translocation, beta-gal luminescence, 2 h. The method, boiled down:
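CHO-K1 cells expressing nuclear EA and GR-ED fragments of b-gal; compounds titrated up to 46 uM final, 2 h at 37 C. GR nuclear translocation read as complemented b-gal luminescence after 1 h RT detection.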

Four compounds from PubChem BioAssay (NCATS) can be followed below.

A number with no mark means an inactive call. Results filed as inconclusive are left out. Calls of active or inactive are those of the source. Unless noted, calls come from the whole dose curve; as a rule, active = well fitted curve in either direction with a large enough effect (not every such curve was filed as active); inconclusive = small, poorly fitted or top-dose-only effect, or another doubt; inactive = flat fitted curve, though single readings scatter.

3',5'-cyclic-AMP phosphodiesterase 4B (Homo sapiens), sequence (Q07343 whole entry, looked up): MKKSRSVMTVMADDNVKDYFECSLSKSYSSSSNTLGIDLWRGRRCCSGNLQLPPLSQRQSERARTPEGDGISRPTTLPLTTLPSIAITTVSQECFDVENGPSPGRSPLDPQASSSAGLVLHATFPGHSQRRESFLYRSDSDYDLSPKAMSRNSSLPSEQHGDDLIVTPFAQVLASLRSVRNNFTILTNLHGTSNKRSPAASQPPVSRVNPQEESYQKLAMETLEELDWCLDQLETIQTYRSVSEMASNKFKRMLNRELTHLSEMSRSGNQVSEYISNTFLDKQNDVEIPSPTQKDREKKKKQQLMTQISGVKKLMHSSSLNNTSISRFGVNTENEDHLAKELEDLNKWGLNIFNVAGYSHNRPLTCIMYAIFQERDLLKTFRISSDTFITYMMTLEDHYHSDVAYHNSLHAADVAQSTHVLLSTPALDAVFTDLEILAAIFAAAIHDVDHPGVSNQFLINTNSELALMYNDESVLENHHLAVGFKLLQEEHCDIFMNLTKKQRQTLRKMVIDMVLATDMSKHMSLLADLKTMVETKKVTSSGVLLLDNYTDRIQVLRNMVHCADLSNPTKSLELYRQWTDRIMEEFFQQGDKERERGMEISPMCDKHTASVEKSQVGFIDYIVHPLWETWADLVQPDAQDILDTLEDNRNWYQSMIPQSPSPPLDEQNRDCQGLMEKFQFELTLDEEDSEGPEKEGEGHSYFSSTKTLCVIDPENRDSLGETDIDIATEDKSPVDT
Glucocorticoid receptor (Homo sapiens), sequence (P04150 whole entry, looked up, the tested form may be a part): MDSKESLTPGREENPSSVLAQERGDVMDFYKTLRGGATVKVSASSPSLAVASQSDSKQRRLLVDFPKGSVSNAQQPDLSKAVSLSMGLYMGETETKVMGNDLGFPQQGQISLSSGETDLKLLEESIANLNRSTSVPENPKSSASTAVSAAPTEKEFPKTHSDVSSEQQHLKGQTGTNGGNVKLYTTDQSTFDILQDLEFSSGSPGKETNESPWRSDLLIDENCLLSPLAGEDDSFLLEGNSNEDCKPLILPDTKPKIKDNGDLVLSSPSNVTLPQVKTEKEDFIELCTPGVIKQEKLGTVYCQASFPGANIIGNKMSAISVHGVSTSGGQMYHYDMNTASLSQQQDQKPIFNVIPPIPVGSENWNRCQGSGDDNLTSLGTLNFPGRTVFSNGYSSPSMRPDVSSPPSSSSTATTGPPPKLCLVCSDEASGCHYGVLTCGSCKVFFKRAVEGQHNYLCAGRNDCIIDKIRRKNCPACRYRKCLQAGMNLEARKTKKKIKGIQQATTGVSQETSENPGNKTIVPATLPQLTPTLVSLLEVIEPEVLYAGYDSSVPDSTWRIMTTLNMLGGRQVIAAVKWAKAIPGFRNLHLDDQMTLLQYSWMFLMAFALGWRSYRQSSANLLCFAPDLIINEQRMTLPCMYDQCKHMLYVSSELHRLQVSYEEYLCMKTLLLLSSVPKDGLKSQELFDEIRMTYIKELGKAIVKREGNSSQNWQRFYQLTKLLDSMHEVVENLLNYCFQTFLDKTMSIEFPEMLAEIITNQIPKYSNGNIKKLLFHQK

`CN=C(NC#N)NCCSCc1nc[nH]c1C`: the result in assay [1] and in assay [3] was inactive. Moreover, the Potency result in [2], in assay [4], in assay [5], in assay [7] and in [8] was “inactive” each time. Besides, the activity change, negative = cytotoxicity in assay [6] was -10.6%.

As to `Cc1ccc(=O)n(-c2ccccc2)c1`, the compound was called inactive in [1]. In addition, in assay [2], the Potency is 12.6 µM (active). Besides, in assay [8], the Potency entry is “inactive”.

Take `C[C@H](CS)C(=O)N1CCC[C@H]1C(=O)O`: the compound was classed as inactive in [1]. In addition, the Potency entry in assay [2] is “inactive”.

Take `CCCCCCCC/C=C\CCCCCCCC(=O)NCc1ccc(O)c(OC)c1`: the Potency in [9] was more than 46 µM. Further, the Potency entry in assay [8] is “inactive”.
